# Measurements taken from PubChem BioAssay (NCATS).
# “And” between values parts separate entries of the source, which are not always exact repeats. Identical values can stand only once. Results filed as inconclusive are left out. Unmarked numbers belong to inactive results. The source made the active and inactive calls. Calls follow the shape of the dose curve; as a rule, active = well fitted curve in the direction sought with a large enough effect; inconclusive = small, poorly fitted or top-dose-only effect, or another doubt; inactive = no such curve, though single readings can be large; an effect the other way counts as inactive or inconclusive.
# Experiments:
# [1] = Quantitative highthroughput screen to assess conditional lethalithy of NOMO1 cells grown in RPMI1640 with untreated serum (RPMI+s) (AID 1963876); also: nearly all actives have a fitted effect of over 35% in size;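 as to viability: 100% = DMSO wells and 0% = empty wells without cells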
# Summary of the method: (§1)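 Each medium arm—HPLM with 10% dialyzed FBS, or RPMI1640 with 5 mM glucose and 10% untreated or dialyzed FBS—was screened against an 11-point, 3-fold compound titration for 48 h at 37 °C, with CellTiter-Glo luminescence as endpoint.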
# [2] = Quantitative highthroughput screen to assess conditional lethalithy of P12 Ichikawa cells grown in Human Plasma-Like Medium with dialyzed fetal bovine serum (HPLM+ds) (AID 1963879); details: Potency: viability; also: nearly all actives have a fitted effect of over 35% in size; as to viability: series mostly up to about 46 µM
# Summary of the method: as §1
# [3] = Quantitative highthroughput screen to assess conditional lethalithy of P12 Ichikawa cells grown in RPMI1640 with dialyzed fetal bovine serum (RPMI+ds) (AID 1963880); details: Potency: P12-Ichikawa viability; also: nearly all actives have a fitted effect of over 35% in size;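 as to viability: 100% = DMSO wells and 0% = empty wells on each plate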
# Summary of the method: as §1
# [4] = Cellular viability qHTS for adrenocortical cancer (ACC) cell line SW-13 (AID 1963989); details: SW-13 ACC cells viability, CellTiter-Glo, 48 h; activity (max response): hits give low values; also: nearly all actives have a fitted effect of over 65% in size;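 as to activity (max response): cells grown in serum-free medium with ITS supplement; % is scaled to controls: 0 for no effect and ±100 for the full control effect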
# Summary of the method: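 Luminescent ATP read-out (CellTiter-Glo, 20 min at room temperature) measured metabolically competent SW-13 cells after 48 h compound treatment. Final concentrations spanned up to 46 uM; bortezomib served as positive control.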
# [5] = Quantitative highthroughput screen to assess conditional lethalithy of P12 Ichikawa cells grown in RPMI1640 with untreated serum (RPMI+s) (AID 1963881); details: Potency: viability; also: nearly all actives have a fitted effect of over 35% in size;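 as to viability: series mostly up to about 46 µM; 100% = DMSO wells and 0% = empty wells without cells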
# Summary of the method: as §1
# [6] = Quantitative highthroughput screen to assess conditional lethalithy of SEM cells grown in Human Plasma-Like Medium with dialyzed fetal bovine serum (HPLM+ds) (AID 1963882); also: nearly all actives have a fitted effect of over 35% in size; as to viability: series mostly up to about 46 µM
# Summary of the method: as §1
# [7] = Quantitative highthroughput screen to assess conditional lethalithy of SEM cells grown in RPMI1640 with dialyzed fetal bovine serum (RPMI+ds) (AID 1963884); also: nearly all actives have a fitted effect of over 35% in size;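 as to viability: series mostly up to about 46 µM; 100% = DMSO control wells and 0% = empty wells without cells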
# Summary of the method: as §1
# [8] = Cellular viability qHTS for adrenocortical cancer (ACC) cell line NCI-H295R (AID 1963990); also: nearly all actives have a fitted effect of over 60% in size
# Summary of the method: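 IC50 and maximal efficacy derive from four-parameter logistic modelling of titration curves, with reads scaled between DMSO-only wells (0%) and doxorubicin hydrochloride (100% inhibition). Compounds spanned up to 46 uM over 48 h.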
# [9] = Quantitative highthroughput screen to assess conditional lethalithy of SEM cells grown in RPMI1640 with unreated serum (RPMI+s) (AID 1963883); also: nearly all actives have a fitted effect of over 35% in size;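 as to viability: 100% = DMSO wells and 0% = empty wells without cells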
# Summary of the method: as §1
# [10] = Quantitative highthroughput screen to assess conditional lethalithy of NOMO1 cells grown in Human Plasma-Like Medium with dialyzed fetal bovine serum (HPLM+ds) (AID 1963878); also: nearly all actives have a fitted effect of over 35% in size;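 as to viability: 100% = DMSO wells and 0% = empty wells on each plate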
# Summary of the method: as §1
# Potency is read from the fitted curve at half-maximal effect.
compound,measurement,setting,value
COc1ccc(-c2ccc3c(N4CCOC[C@H]4C)nc(N4CCOC[C@H]4C)nc3n2)cc1CO,Potency,[1],18.7 µM (active)
same,Potency,[2],18.7 µM (active)
COC[C@@H](c1ccc(C(F)(F)F)cc1)N1CCN(C2(C)CCN(C(=O)c3c(C)ncnc3C)CC2)C[C@H]1C,Potency,[1],2.35 µM (active)
same,Potency,[2],inactive
same,Potency,[3],inactive
same,activity (max response),[4],-14.2%
N#CC(=C(N)Sc1ccccc1N)C(C#N)=C(N)Sc1ccccc1N,Potency,[1],inactive
same,Potency,[2],inactive
same,Potency,[5],inactive
O=C(O)c1ccc(-c2cc3cccnc3c(-c3ccc4nonc4c3)n2)cc1,Potency,[1],inactive
same,Potency,[2],inactive
same,Potency,[5],inactive
O=C(O)CCC1CCC(c2cc(F)ccc2F)(S(=O)(=O)c2ccc(Cl)cc2)CC1 (centres undefined),Potency,[1],1.48 µM (active)
same,Potency,[2],8.33 µM (active)
same,Potency,[3],14.8 µM (active)
same,Potency,[5],9.35 µM (active)
same,Potency,[6],inactive
same,Potency,[7],inactive
same,activity (max response),[4],-1.6%
same,Potency,[8],inactive
CC[C@@H]1C(=O)N(C)c2cnc(Nc3ccc(C(=O)NC4CCN(C)CC4)cc3OC)nc2N1C1CCCC1,Potency,[1],0.0662 µM (active)
same,Potency,[2],0.0264 µM (active)
same,Potency,[3],0.0332 µM (active)
same,Potency,[5],0.0332 µM (active)
same,Potency,[6],0.0372 µM (active)
same,Potency,[9],0.0469 µM (active)
same,Potency,[7],0.0469 µM (active)
same,Potency,[4],0.0355 µM (active)
C[C@H]1O[C@@H](n2cc(F)c(=O)[nH]c2=O)[C@H](O)[C@H]1O,Potency,[1],inactive
same,Potency,[2],inactive
same,Potency,[3],inactive
same,Potency,[5],inactive
CC(=O)Oc1cc2c(s1)CCN(C(C(=O)C1CC1)c1ccccc1F)C2 (centres undefined),Potency,[1],14.8 µM (active)
same,Potency,[10],4.69 µM (active)
same,Potency,[6],18.7 µM (active)
same,activity (max response),[4],-22.6% and -6.86%
same,Potency,[8],inactive
Cc1[nH]c(C=C2C(=O)Nc3ccccc32)c(C)c1CCC(=O)O,Potency,[1],14.8 µM (active)
same,Potency,[2],9.35 µM (active)
same,Potency,[3],18.7 µM (active)
same,Potency,[5],13.2 µM (active)
COC(=O)[C@H](c1ccccc1Cl)N1CCc2sccc2C1,Potency,[1],1.05 µM (active)
same,Potency,[2],8.33 µM (active)
same,Potency,[3],11.8 µM (active)
same,Potency,[5],9.35 µM (active)
same,Potency,[6],inactive
same,Potency,[9],inactive
same,Potency,[7],inactive
same,activity (max response),[4],-22.7%
same,Potency,[8],inactive
COc1cc(C(C)=O)ccc1OCCCN1CCC(c2noc3cc(F)ccc23)CC1,Potency,[1],inactive
same,Potency,[2],inactive
same,Potency,[3],inactive
same,Potency,[5],inactive
same,Potency,[6],inactive
same,Potency,[9],inactive
same,Potency,[7],inactive
same,Potency,[8],inactive
Cc1cnc(Nc2ccc(F)cc2Cl)nc1-c1c[nH]c(C(=O)N[C@H](CO)c2cccc(Cl)c2)c1,Potency,[1],1.05 µM (active)
same,Potency,[10],1.66 µM (active)
same,Potency,[4],20 µM (active)
same,Potency,[8],14.1 µM (active)
O=S(=O)(N=Cc1c(O)ccc2ccccc12)c1cccs1,Potency,[1],inactive
same,Potency,[2],16.6 µM (active)
same,Potency,[3],inactive
same,Potency,[5],inactive
same,Potency,[7],inactive
CC(=CC(=O)Nc1ccccc1C(=O)O)c1ccc2ccccc2c1,Potency,[1],inactive
same,Potency,[2],inactive
same,Potency,[3],inactive
same,Potency,[5],inactive
same,Potency,[9],23.5 µM (active)
Clc1ccc(COC(Cn2ccnc2)c2ccc(Cl)cc2Cl)cc1 (centres undefined),Potency,[1],inactive
same,Potency,[10],inactive
same,Potency,[2],inactive
same,Potency,[3],5.9 µM (active)
same,Potency,[6],inactive
same,Potency,[7],inactive
CC(C)(C)[C@H](NC(=O)c1ccc(N)c(Cl)c1)C(=O)N1CCC[C@@H]1C(=O)N[C@H](C#N)CC(=O)O,Potency,[1],0.105 µM (active)
same,Potency,[2],0.372 µM (active)
same,Potency,[3],1.05 µM (active)
same,Potency,[5],0.418 µM (active)
same,viability,[6],112% [at 3.51 µM]
same,viability,[9],92.8% [at 3.51 µM]
same,viability,[7],105% [at 3.51 µM]
C[C@@H]1CC[C@@]2(OC1)OC1CC3C4CC=C5CC(O)CCC5(C)C4CCC3(C)C1[C@@H]2C (some centres undefined),Potency,[1],14.8 µM (active)
same,Potency,[10],13.2 µM (active)
same,Potency,[2],11.8 µM (active)
same,Potency,[3],18.7 µM (active)
same,activity (max response),[4],-3.87%
same,Potency,[8],inactive
O=C(CCCN1CCC(O)(c2ccc(Cl)cc2)CC1)c1ccc(F)cc1,Potency,[1],inactive
same,Potency,[2],inactive
same,Potency,[3],inactive
same,Potency,[5],inactive
same,Potency,[6],inactive
CC(C)(C)c1[nH]cnc1C=c1[nH]c(=O)c(=Cc2ccccc2)[nH]c1=O,Potency,[1],0.0068 µM (active)
same,Potency,[2],0.0061 µM (active)
same,Potency,[3],0.0108 µM (active)
same,Potency,[5],0.0086 µM (active)
same,Potency,[6],0.0048 µM (active)
same,Potency,[9],0.0061 µM (active)
same,Potency,[7],0.0061 µM (active)
CN(C)N=Nc1nc[nH]c1C(N)=O,Potency,[1],inactive
same,Potency,[10],inactive
same,Potency,[2],2.64 µM (active)
same,Potency,[5],2.09 µM (active)
same,Potency,[6],inactive
same,Potency,[7],0.833 µM (active)
O=c1c2ccccc2nc2n1CCc1c-2[nH]c2ccccc12,Potency,[1],inactive
same,Potency,[10],inactive
same,Potency,[5],13.2 µM (active)
CN[C@H](CC(C)C)C(=O)N[C@H]1C(=O)N[C@@H](CC(N)=O)C(=O)N[C@@H]2C(=O)N[C@H]3C(=O)N[C@H](C(=O)N[C@H](C(=O)O)c4cc(O)cc(O)c4-c4cc3ccc4O)[C@H](O)c3ccc(c(Cl)c3)Oc3cc2cc(c3O[C@@H]2O[C@H](CO)[C@@H](O)[C@H](O)[C@@H]2O[C@H]2C[C@](C)(N)[C@H](O)[C@H](C)O2)Oc2ccc(cc2Cl)[C@H]1O,Potency,[1],inactive
same,Potency,[10],inactive
same,Potency,[2],inactive
same,Potency,[6],inactive
same,Potency,[9],inactive
same,Potency,[7],inactive
CC(C)(C)NC(=O)[C@H]1CC[C@H]2[C@@H]3CC[C@H]4NC(=O)C=C[C@]4(C)[C@H]3CC[C@]12C,Potency,[1],2.35 µM (active)
same,Potency,[2],10.5 µM (active)
same,Potency,[5],11.8 µM (active)
same,Potency,[7],inactive
same,activity (max response),[4],-6.83% and 2.59%
same,Potency,[8],inactive
